This is an account of results in PubChem BioAssay (NCATS).

Each structure is given as a SMILES string. Inconclusive results are not listed. A number with no mark means an inactive call. Calls of active or inactive are those of the source. Calls come from the whole dose curve; tested in HEK293 reporter line.
% is set by controls: 0 for no effect and ±100 for the full control effect; potency is the fitted concentration of half-maximal effect.

A short description of this test: qHTS for Inhibitors of the Functional Ribonucleoprotein Complex (vRNP) of Lassa (LASV) Arenavirus: Viability assay - alamar blue signal for LASV Primary Screen (AID 1347083). Note: nearly all actives have a fitted effect of over 80% in size. To be noted: cell viability, alamar blue fluorescence (LASV minigenome counter-screen); series mostly up to 57.5 µM; activity change, negative = reduced viability: at the top concentration. For orientation: qHTS replaces the single test concentration by a dilution series.
With `COc1ccc(C(=O)OC2CC3CC[C@H](C2)N3C(C)=O)cc1OC` (stereo not given in full), the “activity change, negative = reduced viability” value is 7%.
For the molecule `C=C1CC[C@H](O)C/C1=C/C=C1\CCC[C@]2(C)[C@@H]([C@H](C)CCC(O)C(C)(C)O)CC[C@@H]12` (stereo not given in full), the “activity change, negative = reduced viability” value is 13.2%.
For `CC(C)CN(C[C@H](O)[C@H](Cc1ccccc1)NC(=O)O[C@H]1CCOC1)S(=O)(=O)c1ccc(N)cc1`, the “activity change, negative = reduced viability” value was -11.4%.
On the same count and under the same terms, under `O=C1NC2C(=CC(O)C(O)C2O)c2cc3c(c(O)c21)OCO3` (stereo not given) stands -136%.
Still for that read-out and setting: under `CC(C)(O[C@@H]1O[C@H](CO)[C@@H](O)[C@H](O)[C@H]1O)[C@H]1Cc2cc3ccc(=O)oc3cc2O1` stands 10.6%.
On the same count and under the same terms, as for `COc1cc2oc(=O)ccc2cc1O`, the figure is 1.19%; as for `CCN(CC)CCNC(=O)c1ccc(NS(C)(=O)=O)cc1`, 21.7%.
Consider `O=c1c(O[C@@H]2OC([C@H](O)CO)[C@H](O)[C@H]2O)c(-c2ccc(O)c(O)c2)oc2cc(O)cc(O)c12` (stereo not given in full), for which the “activity change, negative = reduced viability” value is -0.449%.
On the same count and under the same terms, as for `CCOC(=O)c1ccccc1`, the figure is 1.69% [at 115 µM]; as for `CCCC(=O)C(C)=O`, 1.14% [at 115 µM]; as for `CO[C@H]1C[C@H](O[C@H]2[C@H](C)O[C@@H](O[C@@H]3/C(C)=C/C[C@@H]4C[C@@H](C[C@]5(C=C[C@H](C)[C@@H](C6CCCCC6)O5)O4)OC(=O)[C@@H]4C=C(C)[C@@H](O)[C@H]5OC/C(=C\C=C\[C@@H]3C)[C@]54O)C[C@@H]2OC)O[C@@H](C)[C@@H]1O`, 17.7%.
For `CNCCO`, the “activity change, negative = reduced viability” value was -4.19%.
In the case of `CC(C)CCC[C@@H](C)[C@@H]1CC[C@H]2C3=CC=C4CC(O)CC[C@]4(C)[C@H]3CC[C@@]21C` (stereo not given in full), the “activity change, negative = reduced viability” value was 24.7%.
As for `CCOC(=O)c1c(C)nc(C)c(C(=O)OCC)c1-c1ccccc1`, the “activity change, negative = reduced viability” value is 1.11%.
On the same count and under the same terms, under `ON=Cc1ccnc2ccccc12` stands 1.99%; under `C[C@@H]1CC[C@@]23COC(=O)C2=CCC[C@@H]3[C@@]1(C)CC/C(=C/CO)CO`, 19.1%.
`C=C1CCC2[C@](C)(CO)C(O)CC[C@]2(C)C1CC=C1C(=O)OCC1O` (stereo not given in full): the “activity change, negative = reduced viability” value was 20.8% [at 115 µM].
On to `COC(=O)CC(C)CCC=C(C)C` (stereo not given), for which the “activity change, negative = reduced viability” value was 9.33% [at 115 µM].
Same read-out and setting: under `NC(=O)c1ncn([C@@H]2O[C@H](CO)[C@@H](O)[C@@H]2O)c1N` stands 5.67%; under `COc1ccc([C@@H](OC)[C@@]2(Cc3ccc(O)cc3)N=C(N)N(C)C2=O)cc1`, 7.47%.
On the same count and under the same terms, under `CCCCCCOC(=O)CCC` stands 4.27% [at 115 µM]; under `CCOC(=O)[C@H](CCc1ccccc1)N[C@@H](C)C(=O)N1[C@@H](C(=O)O)C[C@H]2CCC[C@@H]21`, -25.6%; under `C[C@H]1CC[C@@H]2[C@@H](C)[C@H]3C(C[C@H]4C5CC[C@H]6C[C@@H](O)CC[C@]6(C)C5CC[C@]34C)N2C1` (stereo not given in full), 14%.
`COc1cc(C(=O)OC2CC3CCC2(C)C3(C)C)ccc1OC(C)=O` (stereo not given): the “activity change, negative = reduced viability” value is 12.6%.
On the same count and under the same terms, as for `CC(=O)OCC1=C(C(=O)O)N2C(=O)[C@@H](NC(=O)Cc3ccccc3)[C@H]2SC1`, the figure is 18%.
Same read-out and setting: under `Cn1cnc2c(ncn2[C@@H]2O[C@H](CO)[C@@H](O)[C@H]2O)c1=N` stands 2.9%; under `COC(=O)Cc1ccccc1`, 6.72% [at 115 µM]; under `O=C(CCc1ccc(O)cc1)c1c(O)cc(O)cc1O[C@@H]1O[C@H](CO)[C@H](O)[C@H](O)[C@H]1O`, 11%.
Take `COc1c(C)c2c(c(O)c1CC=C(C)CCC(=O)OCCN1CCOCC1)C(=O)OC2`: the Potency was 6.85 µM (active).
Take `COc1c(-c2ccc(O)cc2)oc2cc(O)cc(O)c2c1=O`: the “activity change, negative = reduced viability” value was -6.82%.
As to `CC(=O)O[C@H]1CC[C@@]2(C)[C@H](C1)C(=O)C[C@H]1[C@@H]3CC[C@@H]4[C@@H](CN5C[C@@H](C)CC[C@H]5[C@@]4(C)O)[C@@H]3C[C@@H]12`, the “activity change, negative = reduced viability” value is 18%.
Take `COc1ccc(-c2coc3cc(O[C@@H]4O[C@H](CO)[C@@H](O)[C@H](O)[C@H]4O)c(OC)cc3c2=O)cc1`: the “activity change, negative = reduced viability” value was 2.58%.
The same measure, in the same setting: under `Oc1cc(O)cc(-c2cc3ccc(O)cc3o2)c1` stands -28.4%; under `C/C=C(\C)C(=O)O[C@H](c1cc2ccc(=O)oc2cc1OC)[C@@H](O)C(C)(C)O`, 15.3%.
Same read-out and setting: under `C/C(=C\CNc1ncnc2c1ncn2[C@@H]1O[C@H](CO)[C@@H](O)[C@H]1O)CO` stands -0.177%; under `CCC1(CC)C(=O)NC(=O)N(c2ccccc2)C1=O`, 4.29%.
Still for that read-out and setting: under `O=c1cc(-c2ccc(O)cc2)oc2cc(OC3OC(CO)C(O)C(O)C3O)c(C3OC(CO)C(O)C(O)C3O)c(O)c12` (stereo not given) stands 7.64% [at 24.7 µM].
Take `O=C(CCCO)CCCCCCCCC[C@H]1N[C@H](CO)[C@@H](O)[C@@H]1O`: the “activity change, negative = reduced viability” value is 10.7%.
As for `C/C=C(/C)C(=O)O[C@@H]1[C@H](OC(=O)C=C(C)C)c2c(ccc3ccc(=O)oc23)OC1(C)C`, the “activity change, negative = reduced viability” value was 2.76%.
Turning to `OC(CC(O)c1ccccc1)c1ccccc1` (stereo not given), the “activity change, negative = reduced viability” value was 8.43%.
